dFosB act-1: enhances mouse delta FosB homodimer DNA binding; AID 493131; 340,000 compounds, 0.99% hits; P13346; purified delta FosB, TAMRA-CDK5 oligo fluorescence polarization; percent of positive-control signal above neutral wells; activation, % at 25 µM;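 active = mean activation above about 17%, with every replicate also reaching it, limit read from the data, passing the limit was not always enough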
Bfl-1 A1 inh: inhibitors of the anti-apoptotic protein A1, read as caspase activation. caspase activation, % (concentration not given with the values). MEF A1-2A-BIM cells, Caspase-Glo 3/7 luminescence, 3 h; percent of clofoctol response, vehicle zero. 330,000 compounds, 0.066% hits. AID 2462;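 active = over half of replicate activation scores above 10%, or exactly half above 10 with the replicate mean above 10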
INS-1E GSIS act: primary screen for activators of insulin secretion dependent on glucose, INS-1E cells, GLuc reporter luminescence; INS-1E GLuc reporter insulin secretion, 2-3 h; activation, % at 16.6 µM; 370,000 compounds, 0.61% hits;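 active = lowest replicate activation of at least 40%, so every replicate reaches that level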
Neddylation inh: blocks human cullin neddylation; inhibition, % at 25 µM; 360,000 compounds, 0.58% hits; TR-FRET cullin neddylation, biochemical; in the data active = inhibition above about 36%
Target sequence (P61081 whole entry, looked up): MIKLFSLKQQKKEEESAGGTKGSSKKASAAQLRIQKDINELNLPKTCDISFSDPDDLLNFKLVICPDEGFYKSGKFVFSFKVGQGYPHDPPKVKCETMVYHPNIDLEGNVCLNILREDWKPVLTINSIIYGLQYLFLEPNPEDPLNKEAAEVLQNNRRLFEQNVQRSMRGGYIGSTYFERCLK
Target sequence (Q13564 whole entry, looked up): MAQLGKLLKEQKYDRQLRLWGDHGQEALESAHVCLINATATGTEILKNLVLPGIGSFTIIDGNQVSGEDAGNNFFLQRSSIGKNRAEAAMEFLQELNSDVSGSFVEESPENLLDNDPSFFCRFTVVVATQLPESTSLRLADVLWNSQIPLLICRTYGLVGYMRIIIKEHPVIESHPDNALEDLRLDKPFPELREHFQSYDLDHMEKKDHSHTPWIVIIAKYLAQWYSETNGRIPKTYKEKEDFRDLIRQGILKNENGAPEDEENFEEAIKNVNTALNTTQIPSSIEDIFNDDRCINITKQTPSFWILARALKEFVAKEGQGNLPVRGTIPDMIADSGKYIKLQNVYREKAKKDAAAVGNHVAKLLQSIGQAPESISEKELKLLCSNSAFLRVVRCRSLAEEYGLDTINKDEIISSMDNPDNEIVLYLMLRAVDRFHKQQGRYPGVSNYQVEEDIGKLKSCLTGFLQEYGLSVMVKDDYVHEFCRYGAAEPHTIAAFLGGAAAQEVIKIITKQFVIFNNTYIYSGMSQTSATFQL
Vif imaging: inhibitors of HIV Vif | inhibition, % at 7.49 µM | HEK293T cells, Vif self-association by quenched fluorescence, imaging, 24 h | 340,000 compounds, 0.35% hits | AID 602346; in the data active = inhibition above about 50%, passing the limit was not always enough
dFosB act-2: enhances mouse delta FosB homodimer binding to DNA. shares compounds with dFosB act-1. activation, % at 24.9 µM. 2,400 tested, under 10 active. AID 588690. purified delta FosB, TAMRA-CDK5 oligo fluorescence polarization; normalised: neutral wells 0, positive control 100;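 active = highest replicate activation at or above 34% and every replicate reaching that threshold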;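 also: higher polarization means more probe DNA bound by delta FosB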
Large screens that a line does not name were inactive (follow-up assays come after a bar, where shown). A selection: hits, their analogues and other compounds. The true share with any hit is near 1.9%.

COc1ccc(NC(=O)Nc2ccc3c(c2)[C@H]2C[C@@H](CC(=O)NCc4ccc5c(c4)OCO5)O[C@@H](CO)[C@H]2O3)cc1	none (no result: dFosB act-1, Bfl-1 A1 inh, Neddylation inh, Vif imaging)
Cc1ccc2c(C)nc(N/C(N)=N/S(=O)(=O)c3ccccc3)nc2c1	dFosB act-1 25 | dFosB act-2 inactive
CCCCCc1cc(=O)oc2c(C(CCN3CCCC(C)C3)c3cc(OC)c(OC)c(OC)c3)c(OC)cc(OC)c12 (stereo not drawn)	dFosB act-1 19 (no result: INS-1E GSIS act) | dFosB act-2 inactive
O=C(Nc1ccc(F)cc1)c1cccc(N2C(=O)c3ccccc3C2=O)c1	dFosB act-1 35 | dFosB act-2 inactive
C[C@H](CO)N1C[C@H](C)[C@@H](CN(C)S(=O)(=O)c2ccc(F)cc2)Oc2ccc(NC(=O)CCC(F)(F)F)cc2CC1=O	none (no result: dFosB act-1, Bfl-1 A1 inh, Neddylation inh, Vif imaging)
O=C(CNC(=O)c1ccc(Cl)cc1Cl)NCC1CCCO1 (stereo not drawn)	none
CO[C@H]1CN(C)C(=O)c2cc(NC(=O)Nc3ccccc3F)ccc2OC[C@H](C)N(C(C)=O)C[C@H]1C	none (no result: dFosB act-1, Bfl-1 A1 inh, Neddylation inh, Vif imaging)
Cc1nc2cc(C(=O)OCC(=O)NC34CC5CC(CC(C5)C3)C4)ccc2n1-c1ccccc1	dFosB act-1 65 | dFosB act-2 inactive
COc1cc2[nH]c(=O)c(C(=O)NCCCN3CCCCC3)c(O)c2cc1OC	dFosB act-1 26 (not shown: INS-1E GSIS act, Neddylation inh) | dFosB act-2 inconclusive
COc1ccc(-n2nc(C(=O)NCC(=O)NCc3cccc(F)c3)c3ccccc3c2=O)cc1Cl	dFosB act-1 26 | dFosB act-2 inactive
O=C(Nc1nccs1)c1ccc(-c2cccc([N+](=O)[O-])c2)o1	dFosB act-1 26 | dFosB act-2 inactive
CC(C)CC#Cc1cnc2c(c1)C(=O)N([C@H](C)CO)C[C@@H](C)[C@H](CN(C)S(C)(=O)=O)O2	none (no result: dFosB act-1, Bfl-1 A1 inh, Neddylation inh, Vif imaging)
C[C@H]1CCCCO[C@@H](CN(C)Cc2ccc(C(=O)Nc3ccccc3N)cc2)[C@@H](C)CN([C@@H](C)CO)C(=O)c2cc(N(C)C)ccc2O1	none (no result: dFosB act-1, Bfl-1 A1 inh, Neddylation inh, Vif imaging)
Cc1ccc(C(C)C)c(OCC(=O)NNC(=O)Cn2[nH]c(=O)c3ccccc3c2=O)c1	dFosB act-1 35 | dFosB act-2 inactive
O=C(CNC(=O)c1cccc(N2C(=O)c3ccccc3C2=O)c1)Nc1ccc(F)c(F)c1	dFosB act-1 33 | dFosB act-2 inactive
CO[C@H]1CN(C)C(=O)c2ccc(NC(C)=O)cc2OC[C@@H](C)N(C(=O)c2ccccc2F)C[C@H]1C	none (no result: dFosB act-1, Bfl-1 A1 inh, Neddylation inh, Vif imaging)
O=[N+]([O-])c1ccc2[nH]cc(S(=O)(=O)N3CCN(c4cccc(Cl)c4)CC3)c2c1	dFosB act-1 26 | dFosB act-2 inactive
COc1ccc2c3c(n(C)c2c1)[C@@H](CO)N(C(C)=O)CC31CCN(C(=O)Nc2ccc(F)cc2)CC1	none (no result: dFosB act-1, Bfl-1 A1 inh, Neddylation inh, Vif imaging)
CCOc1ccc(NC(=S)NC(=O)/C=C/c2ccc(OC)c(OC)c2)c([N+](=O)[O-])c1	dFosB act-1 25, Bfl-1 A1 inh inconclusive, Vif imaging inconclusive (no result: INS-1E GSIS act) | dFosB act-2 inactive
COc1ccc(-n2c(C)cc(/C=C3/SC(=O)N(CC(=O)N4CCOCC4)C3=O)c2C)cc1	none
N#C/C(=C(/O)c1ccc(Cl)c([N+](=O)[O-])c1)c1nc2ccccc2[nH]1	dFosB act-1 42 | dFosB act-2 inactive
O=C(CN1CCOCC1)N[C@@H]1CC[C@@H](CCNS(=O)(=O)c2ccccc2F)O[C@H]1CO	none (no result: dFosB act-1, Bfl-1 A1 inh, Neddylation inh, Vif imaging)
CN1CCN(S(=O)(=O)c2cccc(C(=O)Oc3ccc(C(C)(C)C)cc3)c2)CC1	dFosB act-1 23 | dFosB act-2 inactive
COc1ccc(Br)cc1/C=C/C(=O)NC(=S)Nc1ccc(CN2CCOCC2)cc1	dFosB act-1 48 | dFosB act-2 inactive
CCNc1cc2n(c(=O)n1)CCc1cc(OC)c(OC)cc1-2	none (not shown: Neddylation inh)
CC(=O)Nc1ccc(NC(=O)c2ccc(-c3ccc([N+](=O)[O-])cc3)o2)cc1	dFosB act-1 29 | dFosB act-2 inactive
Cc1cc(C)c2oc(C(=O)NCCc3ccc(S(N)(=O)=O)cc3)cc(=O)c2c1	dFosB act-1 41 | dFosB act-2 inactive
O=C(C[C@@H]1C[C@H]2c3cc(NC(=O)C4CCC4)ccc3O[C@H]2[C@@H](CO)O1)NCc1cccnc1	none (no result: dFosB act-1, Bfl-1 A1 inh, Neddylation inh, Vif imaging)
COc1ccc(C(=O)CCC(=O)Nc2cccc(Cl)c2)cc1	none
Cc1cc([N+](=O)[O-])ccc1NC(=O)Nc1ccc(F)cc1F	dFosB act-1 24 (no result: Vif imaging) | dFosB act-2 inactive
COc1cc(/C=N/NC(=O)c2ccc3nc[nH]c3c2)cc(OC)c1OC	none (no result: dFosB act-1, INS-1E GSIS act, Neddylation inh, Vif imaging)
NC(N)=NC(=O)c1nc(Cl)c(N2CCCCCC2)nc1N	dFosB act-1 26 | dFosB act-2 inactive
CCOc1ccc(-c2c(C(=O)N/N=C/c3ccoc3)nnn2-c2nonc2N)cc1	none (no result: INS-1E GSIS act)
COCCn1c(=NC(=O)/C=C/c2ccccc2Cl)sc2cc(NC(C)=O)ccc21	dFosB act-1 27 (not shown: Neddylation inh) | dFosB act-2 inactive
CC(=O)Nc1nc(-c2cc([N+](=O)[O-])cs2)cs1	dFosB act-1 29 | dFosB act-2 inactive
C[C@H](CO)N1C[C@H](C)[C@H](CN(C)Cc2ccccc2)Oc2c(NS(=O)(=O)c3ccc(Cl)cc3)cccc2C1=O	none (no result: dFosB act-1, Bfl-1 A1 inh, Neddylation inh, Vif imaging)
O=C(Nc1cccnc1)c1cc(-c2cccc(Cl)c2)on1	dFosB act-1 57 | dFosB act-2 inactive
NC(=O)c1nsc(C(=O)N(c2cccc(F)c2)C(C(=O)NC2CCCC2)c2ccco2)c1N (stereo not drawn)	none
Cc1cc(C)c2oc(C(=O)Nc3ccc(S(=O)(=O)N4CCC(C)CC4)cc3)cc(=O)c2c1	dFosB act-1 23 (not shown: Neddylation inh) | dFosB act-2 inactive
Oc1ccc(C[C@H]2CNC(=S)N2CC2CCCN2C[C@H](Cc2ccc(O)cc2)N2C[C@H](Cc3ccccc3)N(CC3CCCCCC3)C2=S)cc1 (stereo partly drawn)	dFosB act-1 72 (no result: Bfl-1 A1 inh) | dFosB act-2 inactive
O=C(Nc1ccc(Cl)cc1)NN1CC(=O)N(c2cccc(C(F)(F)F)c2)CC1=O	dFosB act-1 31 | dFosB act-2 inactive
COc1ccc(-n2nc(C(=O)NCC(=O)Nc3cc(OC)c(OC)c(OC)c3)c3ccccc3c2=O)cc1OC	dFosB act-1 24 | dFosB act-2 inactive
O=C(NC1CCC1)[C@H]1[C@H](CO)[C@H]2Cn3c(cccc3=O)[C@@H]1N2CC1CCCC1	none (no result: dFosB act-1, Bfl-1 A1 inh, Neddylation inh, Vif imaging)
COc1ccc(C(=O)Nc2cccc(-c3cc4ccccc4oc3=O)c2)cc1[N+](=O)[O-]	dFosB act-1 52 | dFosB act-2 inactive
CCOC(=O)CSc1nnc(-c2ccccc2NC(=O)c2ccccc2)o1	none (no result: Vif imaging)
O=C(C[C@@H]1CC[C@H](NC(=O)c2ccc3c(c2)OCO3)[C@@H](CO)O1)NCc1ccc(Cl)cc1	none (no result: dFosB act-1, Bfl-1 A1 inh, Neddylation inh, Vif imaging)
CCN(C(=O)COC(=O)/C=C/c1ccc(OC)c(OC)c1)c1c(N)n(Cc2ccccc2)c(=O)[nH]c1=O	dFosB act-1 20 (no result: Bfl-1 A1 inh) | dFosB act-2 inactive
O=C(C[C@@H]1CC[C@@H](NC(=O)Nc2ccc3c(c2)OCO3)[C@@H](CO)O1)NCc1ccc(F)cc1	none (no result: dFosB act-1, Bfl-1 A1 inh, Neddylation inh, Vif imaging)
